PubChem BioAssay (EPA / NIEHS)
Inconclusive results are not listed. Active and inactive are the calls of the source. How the source made its calls, unless noted: active means hit-call score of the fitted dose curve at least 0.9, where 1 is the maximum; inconclusive means response in the unintended direction; inactive means score below 0.9.

Assays:
[1] = BSK_3C_VCAM1: BioMAP Diversity Plus: 3C Assay for Vascular cell adhesion molecule 1 (VCAM1) Biomarker Activity (AID 2282999; active means hit-call score of the fitted dose curve at least 0.9, where 1 is the maximum; inactive means score below 0.9); details: BioMAP 3C HUVEC, VCAM1 ELISA, cytokine-stimulated; actives raise or lower the signal
Procedure, shortened: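 HUVEC primary cells, 24 h compound exposure; VCAM-1 by ELISA; gain/loss of signal fitted bidirectionally vs DMSO baseline.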

[2] = BSK_4H_Eotaxin3: BioMAP Diversity Plus: 4H Assay for Eotaxin 3 Biomarker Activity (AID 2283000; active means hit-call score of the fitted dose curve at least 0.9, where 1 is the maximum; inactive means score below 0.9); details: primary human endothelial cells (HUVEC); actives raise or lower the signal
Procedure, shortened: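 Chemicals were added to human umbilical vein endothelium cultures, and Eotaxin-3 was quantified by ELISA at 24 h. Values were derived by bidirectional fitting with DMSO serving as negative control and activity baseline.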

[3] = molecular target: human Peroxisome Proliferator-activated Receptor delta (PPARd), PPARD (gene 5467) (UniProt Q03181); assay: ATG_PPARd_TRANS: Attagene TRANS-FACTORIAL HepG2 Assay for human Peroxisome Proliferator-activated Receptor delta (PPARd) (AID 2283002)
human Peroxisome Proliferator-activated Receptor delta (PPARd), PPARD (gene 5467), sequence (Q03181 whole entry, looked up, the tested form may be a part): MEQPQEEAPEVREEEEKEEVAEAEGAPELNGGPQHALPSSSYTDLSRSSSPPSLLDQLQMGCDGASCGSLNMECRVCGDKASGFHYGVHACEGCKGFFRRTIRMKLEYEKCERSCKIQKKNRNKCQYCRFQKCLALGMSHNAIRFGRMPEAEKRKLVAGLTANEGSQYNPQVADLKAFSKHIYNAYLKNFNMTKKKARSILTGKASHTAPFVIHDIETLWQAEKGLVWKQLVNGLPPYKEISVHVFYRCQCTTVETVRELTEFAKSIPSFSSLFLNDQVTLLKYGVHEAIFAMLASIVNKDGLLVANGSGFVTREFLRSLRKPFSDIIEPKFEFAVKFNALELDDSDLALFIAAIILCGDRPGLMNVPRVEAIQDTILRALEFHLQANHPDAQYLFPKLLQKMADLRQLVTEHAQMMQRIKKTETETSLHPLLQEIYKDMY
Procedure, shortened: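 Fluorescence from capillary electrophoresis of labelled RT-PCR reporter fragments gives the signal; DMSO sets baseline. Cells: HepG2 transiently carrying GAL4-UAS reporter units plus chimeric nuclear receptor-Gal4 proteins, exposed to chemicals for 24 h.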

[4] = read-out: Intercellular Adhesion Molecule 1 (ICAM1), ICAM1 (gene 3383); assay: BSK_3C_ICAM1: BioMAP Diversity Plus: 3C Assay for Intercellular Adhesion Molecule 1 (ICAM1) Biomarker Activity (AID 2283003; active means hit-call score of the fitted dose curve at least 0.9, where 1 is the maximum; inactive means score below 0.9); details: primary human endothelial cells (HUVEC); actives raise or lower the signal
Procedure, shortened: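 Using DMSO as baseline, bidirectional curve fitting was applied to ICAM-1 ELISA signals from HUVEC in the 3C system, measured 24 h after compound addition.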

[5] = molecular target: human Retinoic Acid Receptor beta (RARb), RARB (gene 5915) (UniProt P10826); assay: ATG_RARb_TRANS: Attagene TRANS-FACTORIAL HepG2 Assay for human Retinoic Acid Receptor beta (AID 2283004)
Procedure, shortened: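 Transient transfection of HepG2 with multiple reporter units → chemical dosing, 24 h → total RNA isolation → RT with oligo(dT) → reporter-specific PCR, 6-FAM primer extension, HpaI digest → capillary electrophoresis. Positive direction vs DMSO control.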

[6] = molecular target: Retinoic acid receptor alpha (Homo sapiens) (UniProt P10276); assay: ATG_RARa_TRANS: Attagene TRANS-FACTORIAL HepG2 Assay for human Retinoic Acid Receptor alpha (RARa) (AID 2283005)
Retinoic acid receptor alpha (Homo sapiens), sequence (P10276 whole entry, looked up, the tested form may be a part): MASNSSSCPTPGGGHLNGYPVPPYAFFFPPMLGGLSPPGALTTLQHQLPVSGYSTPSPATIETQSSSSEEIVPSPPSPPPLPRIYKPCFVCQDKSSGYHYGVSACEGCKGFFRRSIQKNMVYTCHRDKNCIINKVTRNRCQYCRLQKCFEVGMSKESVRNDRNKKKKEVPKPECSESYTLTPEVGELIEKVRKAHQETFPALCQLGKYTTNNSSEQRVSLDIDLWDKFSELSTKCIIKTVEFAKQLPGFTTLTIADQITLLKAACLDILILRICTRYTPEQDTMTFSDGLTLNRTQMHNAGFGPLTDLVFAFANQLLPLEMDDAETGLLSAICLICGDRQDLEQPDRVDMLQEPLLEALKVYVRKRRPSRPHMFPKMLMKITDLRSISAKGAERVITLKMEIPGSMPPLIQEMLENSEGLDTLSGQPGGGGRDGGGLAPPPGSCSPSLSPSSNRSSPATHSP
Procedure, shortened: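 HepG2 transiently transfected with multiplex GAL4-UAS reporter units including a human RARa–GAL4 chimera; 24 h compound exposure. Reporter mRNA quantified by RT-PCR, 6-FAM labeling and capillary electrophoresis; gain of signal versus DMSO.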

[7] = BSK_3C_Proliferation: Cell Proliferation Assessment in the BioMAP Diversity Plus: 3C Assay (AID 2283006; active means hit-call score of the fitted dose curve at least 0.9, where 1 is the maximum; inactive means score below 0.9;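 on AC50: potency may reflect either rise or fall in cell number versus DMSO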); details: primary human endothelial cells (HUVEC)
Procedure, shortened: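 Measured here: sulforhodamine B (0.1%) staining of TCA-fixed sub-confluent umbilical vein endothelial cultures 48 h post-dosing, absorbance 560 nm. DMSO served as negative control and baseline; both signal gain and loss were modelled.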

[8] = molecular target: Peroxisome proliferator-activated receptor gamma (Homo sapiens) (UniProt P37231); assay: ATG_PPARg_TRANS: Attagene TRANS-FACTORIAL HepG2 Assay for human Peroxisome Proliferator-activated Receptor-gamma (PPARg) (AID 2283007)
Procedure, shortened: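 After 24 h of chemical exposure, transfected HepG2 cells carrying PPARγ-Gal4 chimera reporter constructs are lysed for RNA. Reporter transcripts are measured by RT-PCR and capillary electrophoresis with fluorescent labelling, and gain of signal is fitted versus DMSO.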

[9] = molecular target: Nuclear receptor subfamily 1 group I member 2 (Homo sapiens) (UniProt O75469); assay: ATG_PXR_TRANS: Attagene TRANS-FACTORIAL HepG2 Assay for human Pregnane X Receptor (PXR) (AID 2283008)
Nuclear receptor subfamily 1 group I member 2 (Homo sapiens), sequence (O75469 whole entry, looked up, the tested form may be a part): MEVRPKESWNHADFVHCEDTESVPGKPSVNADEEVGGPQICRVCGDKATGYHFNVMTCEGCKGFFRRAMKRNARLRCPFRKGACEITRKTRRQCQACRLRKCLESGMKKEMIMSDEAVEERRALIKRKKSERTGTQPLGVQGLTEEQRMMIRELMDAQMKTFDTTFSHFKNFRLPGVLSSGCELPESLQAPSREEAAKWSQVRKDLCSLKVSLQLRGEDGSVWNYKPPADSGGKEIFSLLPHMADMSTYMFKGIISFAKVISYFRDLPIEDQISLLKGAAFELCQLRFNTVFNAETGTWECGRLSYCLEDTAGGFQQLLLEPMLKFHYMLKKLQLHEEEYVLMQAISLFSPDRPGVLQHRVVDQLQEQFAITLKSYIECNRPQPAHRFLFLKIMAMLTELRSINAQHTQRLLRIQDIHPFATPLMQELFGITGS
Procedure, shortened: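 HepG2 transfected (FuGene 6) with GAL4-UAS reporter units + PXR-Gal4 chimera; dosed 24 h. Total RNA → oligo(dT) RT → PCR → 6-FAM primer extension → HpaI cut → CE. Gain-of-signal vs DMSO.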

[10] = molecular target: human Retinoic Acid Receptor gamma (RARg), RARG (gene 5916) (UniProt P13631); assay: ATG_RARg_TRANS: Attagene TRANS-FACTORIAL HepG2 Assay for human Retinoic Acid Receptor gamma (RARg) (AID 2283009)
human Retinoic Acid Receptor gamma (RARg), RARG (gene 5916), sequence (P13631 whole entry, looked up, the tested form may be a part): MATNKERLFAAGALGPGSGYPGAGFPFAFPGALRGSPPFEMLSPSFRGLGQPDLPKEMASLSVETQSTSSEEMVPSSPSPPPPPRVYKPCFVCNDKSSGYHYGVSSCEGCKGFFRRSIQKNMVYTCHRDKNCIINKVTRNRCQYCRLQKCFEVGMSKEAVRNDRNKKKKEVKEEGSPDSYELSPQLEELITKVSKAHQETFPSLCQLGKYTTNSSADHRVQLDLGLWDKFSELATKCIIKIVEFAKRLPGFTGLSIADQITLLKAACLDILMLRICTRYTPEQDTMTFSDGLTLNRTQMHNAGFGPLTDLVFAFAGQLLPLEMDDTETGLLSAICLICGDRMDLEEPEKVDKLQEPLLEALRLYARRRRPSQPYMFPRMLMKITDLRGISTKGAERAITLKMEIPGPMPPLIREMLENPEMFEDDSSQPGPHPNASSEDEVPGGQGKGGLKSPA
Procedure, shortened: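 Gain-of-signal relative to DMSO is reported from fluorescent capillary electrophoresis of RT-PCR reporter products. These came from HepG2 cells expressing transfected RARg-GAL4 chimeras with UAS reporters, harvested 24 h after dosing.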

[11] = molecular target: Retinoic acid receptor RXR-alpha (Homo sapiens) (UniProt P19793); assay: ATG_RXRa_TRANS: Attagene TRANS-FACTORIAL HepG2 Assay for human Retinoid X Receptor alpha (RXRa) (AID 2283012)
Retinoic acid receptor RXR-alpha (Homo sapiens), sequence (P19793 whole entry, looked up, the tested form may be a part): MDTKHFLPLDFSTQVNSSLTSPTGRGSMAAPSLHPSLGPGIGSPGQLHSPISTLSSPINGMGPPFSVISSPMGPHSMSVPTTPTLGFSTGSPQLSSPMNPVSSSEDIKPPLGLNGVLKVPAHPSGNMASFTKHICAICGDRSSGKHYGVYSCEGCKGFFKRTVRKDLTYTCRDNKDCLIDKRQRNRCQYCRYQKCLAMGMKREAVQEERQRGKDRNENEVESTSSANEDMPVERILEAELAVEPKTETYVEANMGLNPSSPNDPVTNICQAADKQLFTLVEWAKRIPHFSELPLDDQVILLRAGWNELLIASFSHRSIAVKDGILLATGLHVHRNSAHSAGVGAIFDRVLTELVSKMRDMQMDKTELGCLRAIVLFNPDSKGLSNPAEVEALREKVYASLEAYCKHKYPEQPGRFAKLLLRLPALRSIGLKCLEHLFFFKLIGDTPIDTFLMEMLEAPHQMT
Procedure, shortened: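 Chimeric NR-GAL4 trans-activation in HepG2, 24 h treatment; reporter transcripts quantified by fluorescence on capillary electrophoresis, analysed for upward change from DMSO.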

[12] = molecular target: human Thyroid Receptor alpha (THRa1), THRA (gene 7067) (UniProt P10827); assay: ATG_THRa1_TRANS: Attagene TRANS-FACTORIAL HepG2 Assay for human Thyroid Receptor alpha (THRa1) (AID 2283014)
human Thyroid Receptor alpha (THRa1), THRA (gene 7067), sequence (P10827 whole entry, looked up, the tested form may be a part): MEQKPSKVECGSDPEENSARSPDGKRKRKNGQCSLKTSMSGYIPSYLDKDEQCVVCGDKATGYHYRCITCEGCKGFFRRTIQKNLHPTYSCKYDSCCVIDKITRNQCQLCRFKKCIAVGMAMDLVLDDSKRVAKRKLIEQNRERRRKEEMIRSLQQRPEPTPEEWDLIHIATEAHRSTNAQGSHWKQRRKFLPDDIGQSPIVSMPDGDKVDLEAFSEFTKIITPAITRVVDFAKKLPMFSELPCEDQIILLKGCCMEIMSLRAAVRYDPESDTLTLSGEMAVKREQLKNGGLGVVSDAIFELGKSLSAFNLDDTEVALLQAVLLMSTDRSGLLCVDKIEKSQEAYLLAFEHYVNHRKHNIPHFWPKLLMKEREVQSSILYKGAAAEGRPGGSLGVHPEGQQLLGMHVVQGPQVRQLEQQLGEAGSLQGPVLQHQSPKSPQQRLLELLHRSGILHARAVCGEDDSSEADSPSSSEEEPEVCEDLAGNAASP
Procedure, shortened: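 Reporter transcript induction, read by capillary electrophoresis of 6-FAM-labelled RT-PCR products, reflects activity of a transfected THRa1-Gal4 fusion in HepG2 liver cells. Cells were dosed for 24 h; activity was fitted in the positive direction against DMSO.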

[13] = read-out: E-selectin (Homo sapiens) (UniProt P16581); assay: BSK_3C_Eselectin: BioMAP Diversity Plus: 3C Assay for Eselectin Biomarker Activity (AID 2283015; active means hit-call score of the fitted dose curve at least 0.9, where 1 is the maximum; inactive means score below 0.9); details: primary human endothelial cells (HUVEC); actives raise or lower the signal
Procedure, shortened: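 ELISA read-out of E-selectin on endothelial monolayers after 24 h chemical treatment. Human umbilical vein primary cells served as the system, with DMSO defining baseline activity for bidirectional fitting.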

[14] = read-out: Interleukin-1 alpha (IL1a), IL1A (gene 3552); assay: BSK_BE3C_IL1a: BioMAP Diversity Plus: BE3C Assay for Interleukin-1 alpha (IL1a) Biomarker Activity (AID 2283016; active means hit-call score of the fitted dose curve at least 0.9, where 1 is the maximum; inactive means score below 0.9); details: primary human bronchial epithelial cells; actives raise or lower the signal
Procedure, shortened: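 Measured in human lung primary bronchial epithelial cells: IL-1a by ELISA at 24 h after dosing, with bidirectional fitting against DMSO.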

[15] = read-out: Monocyte Chemoattractant Protein-1 (MCP1), CCL2 (gene 6347); assay: BSK_4H_MCP1: BioMAP Diversity Plus: 4H Assay for Monocyte Chemoattractant Protein-1 (MCP1) Biomarker Activity (AID 2283018; active means hit-call score of the fitted dose curve at least 0.9, where 1 is the maximum; inactive means score below 0.9); details: primary human endothelial cells (HUVEC); actives raise or lower the signal
Procedure, shortened: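 Primary human umbilical vein endothelium is exposed to chemical for 24 h before MCP-1 is assayed by ELISA. Concentration-response fitted bidirectionally relative to DMSO.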

[16] = molecular target: human RAR-related Orphan Receptor gamma (RORg), RORC (gene 6097) (UniProt P51449); assay: ATG_RORg_TRANS: Attagene TRANS-FACTORIAL HepG2 Assay for human RAR-related Orphan Receptor gamma (RORg) (AID 2283011)
human RAR-related Orphan Receptor gamma (RORg), RORC (gene 6097), sequence (P51449 whole entry, looked up, the tested form may be a part): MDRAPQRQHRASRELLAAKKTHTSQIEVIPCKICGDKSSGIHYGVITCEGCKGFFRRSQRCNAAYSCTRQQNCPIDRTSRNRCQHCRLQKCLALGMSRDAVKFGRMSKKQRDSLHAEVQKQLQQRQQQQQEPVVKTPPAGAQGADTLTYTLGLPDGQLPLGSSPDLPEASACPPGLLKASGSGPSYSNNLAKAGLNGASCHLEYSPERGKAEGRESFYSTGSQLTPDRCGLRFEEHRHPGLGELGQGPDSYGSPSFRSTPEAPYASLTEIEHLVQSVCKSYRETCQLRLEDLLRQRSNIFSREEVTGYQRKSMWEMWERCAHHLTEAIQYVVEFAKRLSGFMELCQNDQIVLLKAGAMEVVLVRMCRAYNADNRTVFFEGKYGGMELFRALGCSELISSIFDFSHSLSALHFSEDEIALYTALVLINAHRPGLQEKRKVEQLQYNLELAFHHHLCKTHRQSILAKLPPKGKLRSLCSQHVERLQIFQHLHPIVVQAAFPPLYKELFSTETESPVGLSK
Procedure, shortened: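 First, HepG2 liver cells were transfected with GAL4-UAS-driven reporter constructs and the RORg-Gal4 fusion. Next, they were treated with chemical for 24 h. Finally, reporter mRNA was quantified by RT-PCR and capillary electrophoresis, with upward activity fitted against DMSO.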

[17] = molecular target: human RAR-related Orphan Receptor beta (RORb), RORB (gene 6096) (UniProt Q92753); assay: ATG_RORb_TRANS: Attagene TRANS-FACTORIAL HepG2 Assay for human RAR-related Orphan Receptor beta (RORb) (AID 2283010)
human RAR-related Orphan Receptor beta (RORb), RORB (gene 6096), sequence (Q92753 whole entry, looked up, the tested form may be a part): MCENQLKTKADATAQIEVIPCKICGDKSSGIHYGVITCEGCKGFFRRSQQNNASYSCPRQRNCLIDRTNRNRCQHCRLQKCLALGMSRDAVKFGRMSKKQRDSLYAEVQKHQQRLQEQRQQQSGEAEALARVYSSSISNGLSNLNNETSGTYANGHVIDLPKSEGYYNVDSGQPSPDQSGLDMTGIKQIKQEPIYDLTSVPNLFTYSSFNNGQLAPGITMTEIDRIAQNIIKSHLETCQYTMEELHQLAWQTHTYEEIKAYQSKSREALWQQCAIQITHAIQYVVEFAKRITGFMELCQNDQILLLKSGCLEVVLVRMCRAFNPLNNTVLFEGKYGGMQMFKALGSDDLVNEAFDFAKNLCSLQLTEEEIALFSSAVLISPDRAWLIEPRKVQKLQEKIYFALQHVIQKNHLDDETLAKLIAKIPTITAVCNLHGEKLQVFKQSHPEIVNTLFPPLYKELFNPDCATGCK
Procedure, shortened: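 Multiplexed transcription-factor reporter assay: HepG2 cells transiently carrying NR-Gal4/GAL4-UAS constructs, 24 h treatment, mRNA quantified by RT-PCR plus capillary electrophoresis fluorescence; activity scored as induction over DMSO.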

[18] = read-out: Monocyte Chemoattractant Protein-1 (MCP1), CCL2 (gene 6347); assay: BSK_3C_MCP1: BioMAP Diversity Plus: 3C Assay for Monocyte Chemoattractant Protein-1 (MCP1) Biomarker Activity (AID 2283017; active means hit-call score of the fitted dose curve at least 0.9, where 1 is the maximum; inactive means score below 0.9); details: primary human endothelial cells (HUVEC); actives raise or lower the signal
Procedure, shortened: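 ELISA read-out of MCP-1 from human umbilical vein endothelial cell cultures harvested 24 h post-dosing. Gain or loss of signal was fitted relative to DMSO.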

[19] = molecular target: human Retinoid X Receptor beta (RXRb), RXRB (gene 6257) (UniProt P28702); assay: ATG_RXRb_TRANS: Attagene TRANS-FACTORIAL HepG2 Assay for human Retinoid X Receptor beta (RXRb) (AID 2283013)
human Retinoid X Receptor beta (RXRb), RXRB (gene 6257), sequence (P28702 whole entry, looked up, the tested form may be a part): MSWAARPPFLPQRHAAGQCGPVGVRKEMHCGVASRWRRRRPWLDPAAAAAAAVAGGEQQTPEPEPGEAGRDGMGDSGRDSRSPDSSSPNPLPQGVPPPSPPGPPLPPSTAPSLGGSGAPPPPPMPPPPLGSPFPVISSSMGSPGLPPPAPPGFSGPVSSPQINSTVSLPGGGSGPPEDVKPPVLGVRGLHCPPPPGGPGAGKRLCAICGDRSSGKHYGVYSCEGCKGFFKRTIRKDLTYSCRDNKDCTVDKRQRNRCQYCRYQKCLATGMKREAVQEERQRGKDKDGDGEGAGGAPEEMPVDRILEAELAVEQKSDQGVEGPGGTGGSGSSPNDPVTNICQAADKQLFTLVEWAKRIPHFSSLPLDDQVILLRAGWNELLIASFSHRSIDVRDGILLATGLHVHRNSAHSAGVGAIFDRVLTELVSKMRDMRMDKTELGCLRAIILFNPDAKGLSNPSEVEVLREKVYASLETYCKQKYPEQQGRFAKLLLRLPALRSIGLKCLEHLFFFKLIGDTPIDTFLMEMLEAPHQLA
Procedure, shortened: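 After a 24 h incubation with test chemical, transfected HepG2 cells carrying NR-Gal4 fusions and GAL4-UAS reporter transcription units yield RNA whose reporter cDNA is FAM-labelled, HpaI-cut and sized by capillary electrophoresis; increases over DMSO are scored.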

[20] = molecular target: human Peroxisome Proliferator-activated Receptor alpha (PPARa), PPARA (gene 5465) (UniProt Q07869); assay: ATG_PPARa_TRANS: Attagene TRANS-FACTORIAL HepG2 Assay for human Peroxisome Proliferator-activated Receptor alpha (PPARa) (AID 2283001)
Procedure, shortened: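 Transient HepG2 transfection, GAL4-UAS reporters, NR-Gal4 chimeras; 24 h compound exposure. Readout: reporter transcripts by RT-PCR, 6-FAM primer extension, HpaI digest, capillary electrophoresis. Positive direction vs DMSO baseline.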

Measured: AC50

E-selectin (Homo sapiens), sequence (P16581 whole entry, looked up): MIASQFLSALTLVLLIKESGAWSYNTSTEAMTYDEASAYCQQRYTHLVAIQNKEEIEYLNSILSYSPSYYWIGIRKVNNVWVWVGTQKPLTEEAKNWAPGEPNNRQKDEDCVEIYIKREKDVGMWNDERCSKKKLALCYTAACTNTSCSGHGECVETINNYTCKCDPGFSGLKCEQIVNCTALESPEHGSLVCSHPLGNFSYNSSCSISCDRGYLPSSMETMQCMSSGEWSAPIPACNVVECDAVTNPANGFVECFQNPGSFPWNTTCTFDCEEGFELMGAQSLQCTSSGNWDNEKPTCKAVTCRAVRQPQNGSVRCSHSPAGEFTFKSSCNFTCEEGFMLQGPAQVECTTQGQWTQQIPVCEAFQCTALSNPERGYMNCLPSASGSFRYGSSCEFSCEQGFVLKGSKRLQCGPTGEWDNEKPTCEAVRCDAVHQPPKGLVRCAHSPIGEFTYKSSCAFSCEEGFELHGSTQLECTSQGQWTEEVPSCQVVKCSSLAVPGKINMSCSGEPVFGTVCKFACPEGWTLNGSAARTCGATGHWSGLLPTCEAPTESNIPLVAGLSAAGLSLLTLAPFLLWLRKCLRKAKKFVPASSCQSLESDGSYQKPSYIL

COC(=O)c1cccc(C)c1S(=O)(=O)NC(=O)Nc1nc(OCC(F)(F)F)nc(N(C)C)n1
not listed: [16] | [17] | [18] | [19] | [20]
inactive: all other assays above

CCCN(CCC)c1c([N+](=O)[O-])cc(C(F)(F)F)c(N)c1[N+](=O)[O-]
inactive: [3] | [5] | [6] | [8] | [10] | [16] | [12]
active: [1] 30.8 µM | [2] 30.3 µM | [4] 36.8 µM | [7] 13.2 µM | [9] 3.98 µM | [13] 14.9 µM | [14] 31.3 µM | [15] 29.7 µM

O=C(Nc1ccc([N+](=O)[O-])cc1Cl)c1cc(Cl)ccc1O
active: [1] 0.189 µM | [2] 0.148 µM | [4] 20 µM | [7] 0.313 µM | [14] 0.148 µM
not listed: [8] | [11] | [15] | [16] | [19] | [20]
inactive: all other assays above

CCCCC(CC)CN1C(=O)C2C3C=CC(C3)C2C1=O (stereo unspecified)
inactive: [1] | [2] | [3] | [4] | [11] | [19] | [13] | [14]
active: [7] 31.2 µM | [9] 14.6 µM | [15] 19.2 µM

CCCCOC(=O)[C@@H](C)Oc1ccc(Oc2ccc(C(F)(F)F)cn2)cc1
not listed: [3] | [8] | [16] | [18]
inactive: all other assays above

CCOC(=O)[C@H](C)Oc1ccc(Oc2nc3ccc(Cl)cc3o2)cc1
not listed: [3] | [5] | [12] | [16] | [20]
inactive: all other assays above

CCOC(=O)COc1cc(-n2ncc(C(F)(F)F)c(C)c2=O)c(F)cc1Cl
not listed: [3] | [8] | [11] | [17]
inactive: all other assays above

COC(=O)c1ccc(CNS(C)(=O)=O)cc1S(=O)(=O)NC(=O)Nc1nc(OC)cc(OC)n1
not listed: [3] | [6] | [8] | [10] | [11] | [18]
inactive: all other assays above
